This is a sample that favours compounds with a hit; in the whole collection about 12% have one here.
HP1b chromo inh – blocks HP1-beta chromodomain binding to methylated histone tails | P83916 | AlphaScreen HP1-beta / biotin-H3K9me3 peptide binding | Potency, µM (doses to about 114 µM), hits mostly inhibitors | 390,000 tested, 0.56% active; also: nearly all actives have a fitted effect of over 70% in size
Target sequence (P83916 whole entry, looked up): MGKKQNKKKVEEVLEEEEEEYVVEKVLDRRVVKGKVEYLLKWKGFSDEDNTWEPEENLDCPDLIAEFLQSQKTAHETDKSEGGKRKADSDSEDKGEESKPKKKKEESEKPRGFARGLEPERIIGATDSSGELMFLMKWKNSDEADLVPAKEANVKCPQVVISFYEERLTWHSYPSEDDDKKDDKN
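AlphaScreen: HP1-beta (50 nM) preformed 30 min with biotin-H3(1-18)K9me3 peptide (50 nM) in PBS pH 7.4, 0.01% Tween-20. Compound added for 30 min at RT, then streptavidin donor/nickel chelate acceptor beads (10 ug/mL) for 30 min.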
Sfp inh – Sfp phosphopantetheinyl transferase inhibition | Potency, µM, most hits filed as inhibitors | 310,000 tested, 3.5% active | Biochemical Sfp PPTase activity, qHTS | AID 1490 | Q9F4F7;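 also: the enzyme is Sfp with the accession as filed and its product quenches rhodamine fluorescence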
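Reaction rates are the 30-min fluorescence difference (ex 525, em 598 nm) in wells containing 15 nM Sfp, 5 uM rhodamine-CoA and 12.5 uM BHQ-2-YbbR at pH 7.6 with 10 mM MgCl2.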
G9a inh – G9a (human) methyltransferase inhibition; G9a H3K9 monomethylation, AlphaScreen, 2 h; Q96KQ7; Potency, µM (series often up to 102 µM), hits mostly inhibitors; 350,000 tested, 8.8% active; also: nearly all actives have a fitted effect of over 75% in size
Target sequence (Q96KQ7 913-1193 limits assumed): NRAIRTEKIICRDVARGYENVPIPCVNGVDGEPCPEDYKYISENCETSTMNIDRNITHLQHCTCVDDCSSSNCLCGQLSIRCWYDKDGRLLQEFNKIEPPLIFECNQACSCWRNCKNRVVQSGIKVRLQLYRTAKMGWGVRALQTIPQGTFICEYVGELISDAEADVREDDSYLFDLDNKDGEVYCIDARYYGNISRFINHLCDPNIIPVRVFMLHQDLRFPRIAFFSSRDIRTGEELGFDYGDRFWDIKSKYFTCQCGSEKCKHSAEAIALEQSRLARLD
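Using a bead-based AlphaScreen, monomethylated H3K9 product from 2 h room-temperature reactions (G9a 20 nM, peptide 500 nM, SAM 20 uM) was detected with 0.5 ug/mL rabbit anti-H3K9me1 antibody.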
JMJD2A Tudor – inhibitors of human JMJD2A Tudor domain. AlphaScreen JMJD2A-Tudor / H3K4me3 peptide binding. Potency, µM (series often up to 114 µM), actives largely listed as inhibitors. 390,000 tested, 4.4% active. AID 504339. O75164; also: nearly all actives have a fitted effect of over 50% in size
PLK1 PBD block – blocks phosphopeptide binding to human PLK1 polo-box domain | Plk1 PBD binding of FITC phosphopeptide, fluorescence polarization | Potency, µM, most hits filed as inhibitors | 360,000 tested, 2.8% active; also: series mostly up to about 57 µM; nearly all actives have a fitted effect of over 65% in size
BAZ2B block – inhibitors of human BAZ2B bromodomain. Q9UIF8. AlphaScreen BAZ2B-H3K14Ac peptide displacement. Potency, µM (titrated, usually from 114 µM), hits mostly inhibitors. 360,000 tested, 4.4% active; also: nearly all actives have a fitted effect of over 60% in size
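Protein-peptide AlphaScreen: BAZ2B 50 nM, b-H3K14Ac 50 nM, 1x PBS pH 7.4 + 0.01% Tween-20. Preincubation 30 min RT; cpd 30 min RT (top 110 uM); beads 20 min RT, light-protected.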
A number is an active result; i = inactive; ? = inconclusive; nt = not tested or not shown; [ ] = another dose, or the depositor's remark. Calls follow the shape of the dose curve; as a rule, active = well fitted curve in the direction sought with a large enough effect; inconclusive = small, poorly fitted or top-dose-only effect, or another doubt; inactive = no such curve, though single readings can be large; an effect the other way counts as inactive or inconclusive.

SMILES | HP1b chromo inh | Sfp inh | G9a inh | JMJD2A Tudor | PLK1 PBD block | BAZ2B block
CCC1CCCCN1S(=O)(=O)c1ccc(C(=O)Nc2nnc(C3=COCCO3)o2)cc1 (stereo unspecified) | i | i | i | i | i | 79µM
CCn1c(C)c(C2=CCN(S(=O)(=O)c3ccccc3)CC2)c2ccccc21 | ? | i | 40µM | ? | i | ?
CCN1CCc2c(C#N)c(N3CCCCC3)nc(NCc3ccccc3)c2C1 | i | i | ? | ? | i | 56µM
CCNC(=O)NC(=O)CSc1cccc(C(F)(F)F)c1 | i | i | i | i | i | i
CCn1nc(C(=O)NNS(=O)(=O)c2ccc(C)cc2)c2ccccc2c1=O | i | nt | nt | i | i | nt
Cc1cn(C)c(CC(=O)Nc2ccc(F)cc2Cl)c1C(=O)O | i | nt | i | i | nt | i
Cc1ccc2c(CN3CCN(Cc4ccccc4)CC3)cc(=O)oc2c1 | i | i | i | i | i | i
Clc1nc(Oc2ccccc2)nc(-c2cn(-c3ccccc3)c3ccccc23)n1 | i | i | 39.8µM | ? | i | ?
O=C(CSc1nnnn1C1CCCCC1)N1CCOCC1 | i | i | i | i | 27µM | i
COCc1cc(C)nc2sc(C(=O)N3CCCC3)c(N)c12 | i | ? | ? | ? | i | i
CC(=O)c1ccc(S(=O)(=O)N2CCN(CC(=O)Nc3ccnn3C3CCCC3)CC2)cc1 | i | nt | nt | i | i | nt
C/C(=N\Nc1ccc(C)c(Cl)c1)c1ccncc1 | i | i | 22.4µM | ? | i | ?
CCOC(=O)c1cnc(SC2CC(=O)N(c3ccc(OC)c(OC)c3)C2=O)nc1N (stereo unspecified) | i | i | 20µM | i | i | i
Cc1ccccc1-n1c(-c2ccco2)n[nH]c1=S | i | i | 7.1µM | 3.2µM | i | i
CCCOC(=O)c1c(NC(=O)C2C3C=CC(C3)C2C(=O)O)sc2c1CCC(C)C2 (stereo unspecified) | ? | 39.8µM | 8.91µM | 28.2µM | 5.32µM | ?
CC(=O)Nc1ccc2c(c1)nc(CN1CCCC1)n2C | i | i | 17.8µM | i | i | i
CC1CCC(NC(=O)c2ccc(/C=C3\Oc4ccccc4N(C)C3=O)cc2)CC1 (stereo unspecified) | nt | i | i | nt | nt | i
COc1ccc(C2C(C(=O)c3ccc(C)o3)=C(O)C(=O)N2Cc2cccnc2)cc1OC (stereo unspecified) | i | i | 50.1µM | 20µM | i | i
O=C(CCN1C(=O)/C(=C\c2ccccc2)SC1=S)N1CCCCC1 | i | i | i | i | i | i
Cc1ccc(S(=O)(=O)Nc2nc3ccccc3nc2NCC2CCCO2)cc1 (stereo unspecified) | i | i | i | i | i | i
O=c1[nH]c(=O)c2ncn(C3OC(CO)C(O)C3O)c2[nH]1 (stereo unspecified) | i | nt | nt | i | nt | nt
CCC(=O)N1CCN(c2ccc(OC)cc2[N+](=O)[O-])CC1 | i | i | i | i | i | i
COc1ccc(N2CCN(S(=O)(=O)c3cccs3)CC2)cc1 | i | i | 25µM | i | i | i
COc1ccc(Br)cc1CN1CCSCC1 | 56µM | i | 45µM | 3.5µM | i | ?
COc1ccc(NS(=O)(=O)c2cc(N)ccc2N2CCOCC2)cc1 | i | i | 16µM | i | ? | i
SMILES | HP1b chromo inh | Sfp inh | G9a inh | JMJD2A Tudor | PLK1 PBD block | BAZ2B block
CCOc1ccc(Cn2c(O)cc(=O)[nH]c2=O)cc1 | i | 50µM | ? | i | i | i
CCn1c(COc2ccc(C)cc2)nnc1SCc1ccc(C#N)cc1 | i | i | nt | i | i | i
CCOc1ccc2nc(NS(C)(=O)=O)sc2c1 | i | i | 7.1µM | i | ? | i
c1ccc(CCc2nn3c(-c4ccncc4)nnc3s2)cc1 | i | ? | ? | i | 27µM | i
COc1cc(OC)c2ccc(=O)oc2c1C(CCN1CCN(c2ccccc2)CC1)c1ccc(N(C)C)cc1 (stereo unspecified) | ? | i | i | 22µM | i | 35µM
CN(Cc1ccc(OCC(O)CN2CCCCC2)cc1)Cc1ccnc2ccccc12 (stereo unspecified) | i | i | 50µM | i | i | i
Cc1ccc(/C=C/C(=O)c2ccc(O)cc2)cc1 | i | i | i | i | i | i
COc1ccc(N(C(C)C(=O)N/N=C/c2ccc(OC)c(OC)c2)S(C)(=O)=O)cc1 (stereo unspecified) | i | i | i | i | 30µM | i
c1ccc2c(c1)Nc1nccnc1S2 | i | i | ? | 45µM | 15µM | i
COc1ccc(CCn2c(-c3ccncc3)n[nH]c2=S)cc1OC | i | ? | ? | ? | i | i
Cc1nc2nc(SCc3ccc([N+](=O)[O-])cc3)[nH]c2cc1Br | i | i | i | i | i | i
Cc1ccc(C)c(CN2C(=O)c3ccccc3Sc3ccc(C(=O)NCc4ccco4)cc32)c1 | i | nt | i | i | nt | i
CCCC(c1nnnn1Cc1ccco1)N1CCN(C2CCCC2)CC1 (stereo unspecified) | i | i | 50.1µM | ? | i | ?
CCOC(=O)C1=C(C)N(C[C@@H]2CC[C@@H](Cc3ccc(-c4ccccc4)cc3)O2)C(=O)NC1c1ccc(SCc2ccco2)c([N+](=O)[O-])c1 (stereo partly specified) | i | nt | nt | 40µM | ? | nt
C[C@H](N)c1nnc(SCC(=O)N(C)C)o1 | i | ? | 8.91µM | ? | i | ?
CC(C)N(C(=O)CSc1nc2ccccc2n1-c1ccccc1)C(C)C | i | 79µM | i[0.0925 µM] | i | i | i
Cc1ccc(-c2nc3ncccn3c2Nc2ccc3c(c2)OCCO3)cc1 | ? | i | 44.7µM | ? | i | ?
CCn1c(SCC(=O)NC(C)(C)C)nnc1-c1ccccn1 | i | i | 56.2µM | i | i | ?
CC(=O)N1C(=O)CC(C)N(C(C)=O)c2ccc([N+](=O)[O-])cc21 (stereo unspecified) | i | i | 20µM | ? | i | i
O=C(NCc1ccco1)C1CCN(C(=O)c2cc3sccc3n2Cc2ccc(F)cc2)CC1 | i | ? | ? | ? | i | ?
CC1CCN(C(=O)c2ccc(S(=O)(=O)Cc3ccccc3F)c([N+](=O)[O-])c2)CC1 | i | i | i | i | i | i
O=C(N/N=C/c1cccc([N+](=O)[O-])c1)c1nc2ccccc2c(=O)[nH]1 | i | i | i | i | i | i
CC12CCC=CC1C(c1cccc([N+](=O)[O-])c1)N(Cc1ccccc1)C2=O (stereo unspecified) | i | i | nt | ? | nt | nt
Cc1oc2ncn(C)c(=O)c2c1C(=O)N(C)c1ccccc1F | i | nt | i | i | nt | i
Cn1c(-c2ccccc2Br)n[nH]c1=S | i | nt | nt | 4.5µM | i | nt
O=C(CNC1CCCC1)Nc1cc(Cl)ccc1[N+](=O)[O-] | 39.8µM | 56.2µM | 44.7µM | 1µM | i | 56.2µM
O=C1OCc2ccc(NC(=O)c3ccccc3C(=O)O)cc21 | i | i | ? | i | i | i
Cc1cc(C)cc(OCC(=O)N2CCC(c3nc4ccccc4o3)CC2)c1 | i | nt | i | i | nt | i
CSc1ncccc1C(=O)OCC(=O)c1ccc(Cl)s1 | nt | nt | nt | nt | i | nt
CCOCCCn1c(=S)[nH]c2ncccc2c1=O | i | ? | 56µM | 22µM | i | i

Compound activity (PubChem BioAssay)
